High-throughput results: PubChem BioAssay, Broad Institute
This is one part of a sample in which hits are shown more often than they occur.
Tgondii IFNg: blocks Toxoplasma gondii growth in the presence of IFN-gamma | Toxoplasma gondii growth in IFN-gamma-treated host cells; hits give low values | activity change, negative = inhibition, % (no concentration beside the values) | AID 1259416 | 69,000 compounds, 3.8% hits; in the data active means activity change below about -70%, passing the limit was not always enough;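 further: host cells are HeLa cells infected with Toxoplasma gondii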
Hits are given with their value; i = inactive; ! = not confirmed by another sample.

SMILES	Tgondii IFNg
CCCN1C[C@H](C)[C@@H](OC)CN(C)C(=O)c2cc(NC(=O)C3CCC3)ccc2OC[C@@H]1C	i
COC(=O)c1c(NCCc2c[nH]c3ccccc23)c2ccccc2[nH]c1=O	-89.1
O=C1CC(c2ccccc2)=NN1c1ccccc1	i
COc1ccc(S(=O)(=O)Nc2ccc(Cl)c(C(F)(F)F)c2)cc1OC	i
CCCCCCCCNC(C)C(O)c1ccc(SC(C)C)cc1 (configuration not stated)	-78.4!
CCc1cc(C(=O)N(Cc2ccccc2)Cc2nc(N(C)C)ncc2-c2ccccn2)no1	i
CNC(=O)c1ccc(-c2cc(NCc3ccccn3)nc3[nH]ccc23)o1	i
Cc1ccc(CN2C[C@@H](C(=O)NC3CC3)C[C@@H]3OCC[C@@H]32)s1	i
COC(=O)[C@H]1CCc2ccccc2N1C(=O)C(C)C	i
CN1CCN2CCN(S(=O)(=O)N3CCCC3)CC2C1=O (configuration not stated)	i
C[C@H](CO)N1C[C@H](C)[C@@H](CN(C)C(=O)Nc2ccccc2F)Oc2cc(Br)ccc2S1(=O)=O	i
CN(CCC1CCOCC1)C(=O)c1ccco1	i
COc1ccc(C(=O)Nc2ccc(-c3nc(Cn4nc(C)cc4C)c(C)o3)cc2)cc1F	i
Cc1ccc(SCc2ccccc2C(=O)Nc2cc(Cl)ccc2O)cc1	-74.7
CN(C)CCOCc1nnc2n1CCN(C(=O)c1ccc[nH]1)C2	i
O=C(CN1CCCC1Cn1cccn1)Nc1nc(-c2ccc(F)cc2)cs1 (configuration not stated)	-77.2
CCOC(=O)CCc1nc2ccccc2[nH]1	i
Cc1ccc2c(c1)NC1(CCN(S(=O)(=O)c3ccc(C)c(C)c3)CC1)c1cccn1-2	i
Cc1ccc(C(=O)N2CCC(N3CCCC(C(=O)N4CCCC4)C3)CC2)cc1O (configuration not stated)	i
COc1cc(-c2nc(Cn3c(=O)c4c(C)cc(C)nc4n(C)c3=O)c(C)o2)cc(OC)c1OC	i
Cc1ccc2c(c1C)-n1cccc1C1(CCN(C(=O)COc3ccccc3)CC1)N2	i
Cc1cccn2cc(C(=O)N3CC[C@@H](c4ccc5c(c4)OCO5)[C@H](O)C3)nc12	i
COc1cc(-c2noc(-c3ccncc3)n2)cc(OC)c1OC	i
CCCC(C(=O)N1CCC2(CC1)CN(C)CCN2C)n1cccc1 (configuration not stated)	i
CCCC(=O)N1CCN(S(=O)(=O)c2cnc(-c3cccnc3)nc2C(C)C)CC1	i
SMILES	Tgondii IFNg
CC(=O)c1c(C)nc(-c2ccc(C(F)(F)F)cc2)nc1SCc1ccccc1	-78
O=C(CN1CCOCC1)Nc1ccc(Oc2ccccc2)cc1	i
COc1cc(CNC(=O)c2ccc(C#CC(C)(C)O)o2)ccc1O	i
CCCc1ccc(S(=O)(=O)N2CCc3nc(-c4ccc(OC)cc4)sc3C2)cc1	i
COc1cc2nccc(Oc3ccc(NC(=O)C4(C(=O)Nc5ccc(F)cc5)CC4)cc3)c2cc1OC	-90.8
O=C(NCCCc1ccccc1)c1nc(Nc2ccccc2)c2ccccc2n1	i
C=CCn1cc(-c2c(-c3ccccc3)ncn2[C@H](CO)c2ccccc2)cn1	i
CC(=O)c1ccc2c(c1)N(CCCN1CCC(CCO)CC1)c1ccccc1S2	i
O=c1nc(SCc2ccc(Cl)cc2)nc(-c2ccccc2)[nH]1	i
Cc1nnsc1CN(C)C(=O)CCC(=O)NC1CCCC1	i
COc1cc(NC(=O)C2(C)CC(C)=NO2)ccc1NC(=O)C(C)(C)C (configuration not stated)	i
COc1cc2ncnc(Nc3cccc(Cl)c3)c2cc1OC	i
CCOc1ccccc1-c1nc(Cc2noc(-c3ccccc3)n2)c(C)o1	-100.7
C1=C(c2ccccc2)CC(c2ccccc2)=NN=C1c1ccccc1	-87
FC(F)(F)c1cccc(-c2nnc(C3c4ccccc4Oc4ccccc43)o2)c1	-98.9
COc1ccc(-c2nc3c(s2)CN(C(=O)Nc2ccc(C)c(C)c2)CC3)cc1	-94.8
CCc1ccc(NC(=O)c2c(O)c3cccnc3n(-c3ccc(F)cc3)c2=O)cc1	i
N#Cc1ccc(OCc2ccc(C(F)(F)F)cc2)cc1	-81
COCC(C)NC(=O)c1sc2ccccc2c1Cl (configuration not stated)	i
Cc1cccc(-c2nnc(-c3nc(NCc4ccccc4)c4ccccc4n3)o2)c1	-107
O=C(NCCc1csc(-c2ccc(Cl)cc2)n1)c1ccco1	-81
COCCCNC1=NCCNC12CCN(S(=O)(=O)c1ccc(C)c(C)c1)CC2	i
CCN1CCC2(CN(c3ncccn3)CC23CCN(Cc2ccccn2)CC3)C1=O (configuration not stated)	i
COc1cc(COc2ccc3c(C)c(Cc4ccccc4)c(=O)oc3c2)cc(OC)c1OC	i
CC(=O)N[C@H]1CN(Cc2ccccc2)C[C@@H]1c1c(C(C)C)[nH]c2ncccc12	i
SMILES	Tgondii IFNg
Cc1ccc(NC(=O)CN2C(=O)CCc3cc(S(=O)(=O)N4CCCCC4)ccc32)cc1C	i
O=C(O)CNS(=O)(=O)c1ccc(-c2ccccc2)cc1	i
COCc1n[nH]c2c1CN(C1CCOCC1)C2	i
COc1cc(NC(=O)N2CCc3nc(-c4ccc(C)cc4)sc3C2)cc(OC)c1	i
O=C(/C=C/c1ccccc1)NC(=O)c1ccccc1O	i
O=C(NC1CCC1)[C@H]1C[C@H]2CN(Cc3ccccc3)C[C@H]1O2	i
CC(C)(C)c1cc(-c2csc(-c3ccc(Cl)cc3)n2)cc(C(C)(C)C)c1O	i
C=CCN1CC[C@@]2(CN(C3CCOC3)C[C@H]2c2ccccc2)C1=O (some centres not stated)	i
CCS(=O)(=O)N1CCOC2C(COCc3nccs3)CCC21 (configuration not stated)	i
Cc1cc(F)ccc1S(=O)(=O)N1CCNC(C(=O)O)C1 (configuration not stated)	i
CS(=O)(=O)Nc1ccc2oc3ccccc3c(=O)c2c1	-92
Cc1cc(-c2cnc(N3CCOCC3)nc2C2CCN(CC3CCC=CO3)CC2)on1 (configuration not stated)	i
CC(=O)N1c2ccc(NC(=O)c3c(-c4ccncc4)noc3C)cc2CC1C (configuration not stated)	i
Cc1nc(CN2CCCC2c2nc3ccc(F)cc3[nH]2)cs1 (configuration not stated)	i
Cc1ccoc1C(=O)N1CC[C@H]2CO[C@@H](CN3CCN(C)CC3)[C@@H]2C1	i
COCCN1Cc2c(C(=O)NC3CCCCC3)ncn2-c2ccccc2S1(=O)=O	i
CS(=O)(=O)N1CCCN(c2nccc(N3CCCC(O)C3)n2)CC1 (configuration not stated)	i
Cc1ccc(OC2(C(=O)NC(C)c3csc(C)n3)CCNCC2)cc1 (configuration not stated)	i
O=C(CCCCCCC(=O)Nc1cccnc1)NO	-84
CCS(=O)(=O)N1C[C@H](N(C)Cc2ccco2)C2OCCCC21 (some centres not stated)	i
CC(NC(=O)CN1CCCCCC1)c1ccccc1 (configuration not stated)	i
O=C(CCCn1cnc2ccccc2c1=O)N[C@@H]1CNC[C@H]1O	i
Cc1oc(-c2ccccc2)nc1Cc1noc(-c2ccncc2)n1	i
CCc1c(C)c2ccc(OCC(=O)OC(C)C)c(C)c2oc1=O	i
Cc1ccc(/C(=C\CN2CCCC2)c2ccccn2)cc1	i
SMILES	Tgondii IFNg
COc1cc(=O)[nH]c(SCC(=O)Nc2ccc(Cl)cn2)n1	i
Cc1nc(-c2ccc(Cl)cc2)sc1CCNC(=O)c1cccc(C(F)(F)F)c1	i
C[C@@H]1CCCCO[C@H](CN(C)S(=O)(=O)c2ccc(Cl)cc2)[C@@H](C)CN([C@H](C)CO)C(=O)c2cc(NC(=O)Nc3ccc(C(F)(F)F)cc3)ccc2O1	i
Cc1nn(CCNS(=O)(=O)c2ccc(Cl)cc2)c(C)c1C	i
COc1nc2ccccc2cc1-c1cc(F)cc(F)c1O	i
CC(=O)[C@H]1CC[C@H]2[C@@H]3CCC4=CC(=O)CC[C@]4(C)[C@H]3[C@H](O)C[C@]12C	i
